Screening data deposited in PubChem BioAssay by several laboratories.
Only some compounds are listed: those with a hit (about 4.1% of all), similar ones and a draw of the others.
CHT allo act – CHT positive allosteric modulators, primary screen, cell-based, membrane potential dye, choline EC20 | High affinity choline transporter 1 (Homo sapiens), Q9GZV3 | CHT-expressing cells; hits give high values; LV-AA mutant CHT in HEK293 cells | B-score at 10 µM | hit rate 0.49% among 310,000 | AID 488977, 2010;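 active means initial fluorescence not abnormally high and integrated response B-score, plate-corrected, over 3 SD above library mean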
MEKK2 mut-MEK5 – MEK5 binding signal on mutant MEKK2 PB1, primary screen, biochemical, multiplex bead flow cytometry, Alexa488-MEK5 | percent response, % at 10 µM | hit rate 0.35% among 290,000 | Alexa488-MEK5 binding to MEKK2 mutant; in the data active means percent response above about 24%, passing the limit was not always enough
MEKK3 PB1 HTS – modulators of MEKK3-MEK5 PB1 binding, primary screen, biochemical, wildtype MEKK3, multiplex bead flow cytometry, Alexa488-MEK5. bead-based flow cytometry, Alexa488-MEK5 binding to MEKK3; actives lie on both sides; 0 = blocked by unlabeled MEK5, 100 = vehicle. binding response (% of control), % at 10 µM. hit rate 1.4% among 290,000. AID 1529, 2009;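 active means binding response more than 3 SD above or below the average of its plate-row segment, actives on both sides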;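 further: Alexa488 bead fluorescence after subtracting the streptavidin-only scavenger bead signal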
Target sequence (Q99759 whole entry, looked up): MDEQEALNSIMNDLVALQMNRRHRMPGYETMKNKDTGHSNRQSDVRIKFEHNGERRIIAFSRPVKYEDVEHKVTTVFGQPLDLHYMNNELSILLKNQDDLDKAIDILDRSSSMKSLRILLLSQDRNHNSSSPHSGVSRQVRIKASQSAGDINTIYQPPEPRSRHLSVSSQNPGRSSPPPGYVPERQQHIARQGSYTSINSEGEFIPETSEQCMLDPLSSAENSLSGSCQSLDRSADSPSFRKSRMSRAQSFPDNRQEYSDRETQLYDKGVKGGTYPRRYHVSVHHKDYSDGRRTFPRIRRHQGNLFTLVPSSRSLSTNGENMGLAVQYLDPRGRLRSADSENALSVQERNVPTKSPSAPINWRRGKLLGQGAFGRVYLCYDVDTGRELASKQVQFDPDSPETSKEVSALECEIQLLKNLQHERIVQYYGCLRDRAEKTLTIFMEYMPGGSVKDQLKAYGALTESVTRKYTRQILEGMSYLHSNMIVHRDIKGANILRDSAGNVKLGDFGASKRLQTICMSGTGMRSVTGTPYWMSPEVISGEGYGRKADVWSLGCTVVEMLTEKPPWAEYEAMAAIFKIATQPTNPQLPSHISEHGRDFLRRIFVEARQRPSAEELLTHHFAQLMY
SUMO Mot1 rescue – yeast Mot1-301 growth rescue at high temperature, primary screen, SUMOylation pathway inhibitor project, S. cerevisiae, ATP luminescence, 38.5C; S. cerevisiae Mot1-301 growth rescue; percent above DMSO median, 100 means doubled; growth rescue, % at 18.8 µM; hit rate 1% among 320,000;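 active means every valid replicate shows activation above 250% relative to neutral control wells; inactive means the rest, any valid replicate at or below 250%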;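 further: OY570 slx delta 5 strain wells were the positive control but not used for scaling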
CHT inh – inhibitors of human choline transporter CHT; High affinity choline transporter 1 (Homo sapiens), Q9GZV3; CHT-expressing cells, membrane potential dye, choline response; hits give low values; B-score at 10 µM; hit rate 0.86% among 310,000; AID 488975, 2010;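 active means B-score over 3 SD under the library average, and starting fluorescence ratio not unusually high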;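 further: choline stimulus applied at its EC90 after an EC20 pre-addition; B-score computed on integrated fluorescence ratio after choline addition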
MEKK2 WT-MEK5 – modulators of MEK5 binding to wildtype MEKK2, primary screen, biochemical, multiplex bead flow cytometry, Alexa488-MEK5; binding response (% of control), % at 10 µM; hit rate 1.1% among 290,000; Alexa488-MEK5 binding to MEKK2 WT; actives lie on both sides; AID 1531, 2009; Mitogen-activated protein kinase kinase kinase 2 (Homo sapiens), Q9Y2U5; in the data active means binding response below about 67% or above about 130%
* hit, by the source's call; i = inactive; / = no result shown; ! = a repeat was not active.

SMILES | CHT allo act | MEKK2 mut-MEK5 | MEKK3 PB1 HTS | SUMO Mot1 rescue | CHT inh | MEKK2 WT-MEK5
CCNC(=O)c1ccc(NS(=O)(=O)c2ccc3[nH]c(=O)[nH]c3c2)cc1 | i | 9 | 98 | -5 | i | 99
Cc1ccc([N+](=O)[O-])c(OCCCN2CCC(Cc3ccccc3)CC2)c1 | i | 15 | 111 | 1 | i | 143*
Cc1cc(C)cc(NC(=S)NN)c1 | i | -9 | 98 | -5 | i | 91
COc1ccc2cc(C(=O)Nc3ccc(S(N)(=O)=O)cc3)sc(=O)c2c1OC | i | -7 | 95 | 195 | i | 90
Cc1cc(/C=C2\Sc3ccccc3N2C)cc(C)[n+]1CC1CCCO1 (centres undefined) | / | -9 | 94 | / | / | 67
COc1ccc(-c2csc(NC(=O)c3ccccc3NS(=O)(=O)c3ccc(F)c(F)c3)n2)cc1 | i | -6 | 103 | -6 | -8.4* | 82
Cc1cc(Nc2ccc(Cl)cc2)nc(NCc2ccccc2)n1 | i | 12 | 110 | -10 | i | 159*
Oc1c(N=Nc2ccccn2)ccc2ccccc12 | i | -14 | 89 | 12 | i | 36*
CSc1ccc(CN2CCC(N3CC(C)OC(C)C3)CC2)cc1 (centres undefined) | i | 3 | 109 | 285* | i | 108
CCOc1ccc2[nH]c(=O)c(CN(Cc3ccco3)Cc3nnnn3Cc3ccccc3)cc2c1 | i | 3 | 108 | 132 | i | 101
CSCC[C@H](NC(=O)[C@@H]1CSC2c3ccccc3C(=O)N21)C(=O)NCc1ccco1 (some centres undefined) | i | 1 | 102 | 2 | i | 98
CCN(CC)S(=O)(=O)c1ccc(NN=C2CCN(C)CC2)c([N+](=O)[O-])c1 | i | -5 | 103 | 67 | i | 100
Cn1c(=O)c2c(ncn2CC(=O)OCC(=O)Nc2ccc(Cl)cc2Cl)n(C)c1=O | i | 1 | 106 | -3 | i | 108
Cc1ccc2c(c1)C=CC(C)(C)S2=O (centres undefined) | i | 2 | 130* | -33 | i | 101
COC(=O)c1cc(N2C(=O)C3C(C2=O)C2(C)C=CC3(C)O2)ccc1Cl (centres undefined) | i | 1 | 99 | 425* | i | 104
COc1ccc(CN(C)CC(O)COC(c2ccc(OC)cc2)c2ccc(OC)cc2)cc1 (centres undefined) | i | 9 | 107 | 16 | i | 147*
CCN(C(=O)COC(=O)c1ccccc1NC(=O)c1ccco1)C1CCS(=O)(=O)C1 (centres undefined) | i | 4 | 101 | 418* | i | 100
C[C@@H]1C(=O)OC[C@H]1NC(=O)OCc1ccccc1 | i | / | / | -8 | i | /
CN1CCN(C(=O)c2ccccc2-c2ccccc2C(=O)O)CC1 | i | 2 | 102 | 4 | i | 103
Nc1ccc(-c2nc3ccccc3[nH]2)cc1 | i | 3 | 108 | 1 | i | 110
O=[N+]([O-])c1ccc(N/N=C/c2cccc(O)c2O)cc1 | i | 1 | 110 | 317* | i | 104
CC1CC(=O)Nc2ccccc2N1C(=O)CN1C(=O)C(=O)N(C)C1=O (centres undefined) | / | / | / | 11 | / | /
Cc1ccc(OCCC(=O)OCC(=O)NC(=O)NC2CCCCC2)cc1 | i | / | / | 19 | i | /
CCOC(=O)Cc1csc(NC(=S)NC(=O)C(C)(C)C)n1 | i | 1 | 134* | -22 | i | 107
CC(NC(=O)c1cc(-c2ccncc2)nc2ccc(Cl)cc12)C1CCCO1 (centres undefined) | i | -3 | 98 | 341* | i | 103
SMILES | CHT allo act | MEKK2 mut-MEK5 | MEKK3 PB1 HTS | SUMO Mot1 rescue | CHT inh | MEKK2 WT-MEK5
O=C(CSc1ccc2nnc(-c3cccnc3)n2n1)Nc1ccccc1C(F)(F)F | i | 4 | 99 | 298* | i | 103
COC(=O)C(NC(=O)c1ccccc1C(=O)O)c1ccc2ccccc2c1 (centres undefined) | i | 2 | 104 | 3 | i | 104
Cn1c(=O)c2c(nc(NCCNC(=O)c3ccco3)n2Cc2ccc(Cl)cc2Cl)n(C)c1=O | i | 3 | 99 | -16 | i | 106
CCOC(=O)C1CCN(C(=O)c2c(-c3ccccc3)noc2C)CC1 | i | -9 | 103 | 765* | i | 91
CCN1C(=O)/C(=C\c2cccc(OC(=O)c3ccco3)c2)SC1=S | i | 1 | 101 | 321* | i | 93
Cc1ccc(NC(=S)N(CCCN2CCCC2)Cc2cccn2Cc2ccc(Cl)cc2)cc1Cl | i | 25 | 112 | -16 | i | 317*
O=C(c1ccccc1F)N1CCN(C2CCC(c3ccccc3)CC2)CC1 (centres undefined) | i | -6 | 103 | 282* | i | 110
CCOC(=O)N1CCN(c2c(N3CCN(c4ccc(F)cc4)CC3)c(=O)c2=O)CC1 | i | -3 | 100 | -3 | i | 94
O=C(CC(SCc1ccco1)c1ccc(O)cc1)c1cccs1 (centres undefined) | i | 3 | 101 | 600* | i | 100
CC(C)CCn1c(=O)c2ccccc2n2c(CN3CCOCC3)nnc12 | i | -1 | 109 | 0 | i | 99
O=C(Cc1cccs1)Nc1cccc(-c2nc3cc4ccccc4cc3[nH]2)c1 | i | 5 | 103 | 811* | i | 113
CCC(=O)Nc1ccc(C(=O)CSc2nnc(-c3ccc(O)cc3)n2CC2CCCO2)cc1OC (centres undefined) | i | / | / | 7 | i | /
N#Cc1nc(Cl)c(Cl)c(NN)c1Cl | i | -5 | 102 | -2 | i | 96
CCN(CC)c1nc2c(s1)C(=O)CC(C)(C)C2 | i | 6 | 95 | 7 | i | 99
COc1ccc(C(=O)NC2CCCc3ccccc32)cc1Br (centres undefined) | i | 3 | 101 | 35 | i | 101
CCOc1ccc(NCc2cccn2-c2nnc(N3CCC(C(=O)NCCCN4CCCCC4C)CC3)s2)cc1 (centres undefined) | i | 33* | 104 | -10 | i | 147*
CCC1(C)NC(=O)N(CC(=O)N2N=C(c3ccccc3)CC2c2ccc(OC)cc2)C1=O (centres undefined) | i | 18 | 105 | 726 | i | 113
Cc1ccc(NC(=O)C(Nc2cccc(C)c2)c2ccccc2)cc1 (centres undefined) | i | -1 | 106 | -2 | i | 115
COc1ccc(N2CCN(Cc3cc(OC)c(O)c([N+](=O)[O-])c3)CC2)cc1 | i | 4 | 105 | 10 | i | 111
